Screens: PubChem BioAssay, Johns Hopkins Ion Channel Center
An excerpt weighted towards active compounds, which were near 1.6% of everything screened.
KCNQ2 inh = inhibitors of rat KCNQ2 potassium channel; O88943; CHO-K1 KCNQ2, FluxOR thallium flux, 20 min; stronger effect = lower value; B-score at 10 µM; hit rate 1.1% among 310,000;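 active means fluorescence ratio B-score at most minus 3 library SDs, with starting brightness B-score within 2 library SDs, cut at about -5.5 in these data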
KCNQ2 enhance = potentiators of rat KCNQ2 potassium channel. hit rate 0.54% among 310,000. CHO-K1 KCNQ2, FluxOR thallium flux fluorescence; stronger effect = higher value. B-score at 10 µM. AID 2239. O88943;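 active means fluorescence ratio B-score at least 3 SD of library B-scores, with initial fluorescence B-score within 3 of them, cut at about 5.3 in these data; same plate scores as AID 2156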;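 further: B-score of peak minus minimum over baseline fluorescence ratio after K+ and Tl+ stimulus; positive B-score means potentiation of KCNQ2 with more thallium influx and brighter signal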
Kir21 confirm = confirmation of mouse Kir2.1 potassium channel inhibitors. AID 2032. hit rate 41% among 2,300. shares compounds with KCNQ2 enhance. Kir2.1-expressing cells, FluxOR thallium flux fluorescence; stronger effect = lower value. Tl flux remaining, % of negative control (stronger effect = lower value), % at 10 µM;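 active means Primary-screen hit whose thallium flux fell at least 3 control SD below untreated wells in both duplicates, with normal baseline fluorescence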;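 further: 0% = blank wells without stimulus and 100% = stimulated no-compound controls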
HEK293 ctr = alters thallium flux in parental HEK293 cells, Kir2.1 counter-screen | shares compounds with KCNQ2 enhance | FluxOR thallium flux fluorescence; 0% = unstimulated blank wells | FluxOR signal as % of negative control (100 = no effect), % at 10 µM | hit rate 19% among 2,300 | AID 2105;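 active means dye signal at least 3 control SD above or below untreated wells in both duplicates, raw fluorescence within 3, either direction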;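 further: percent is based on the flux ratio of peak minus minimum fluorescence over baseline F0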
CHO-K1 ctr = parental CHO-K1 activity in KCNQ2 potentiator counter-screen | activity increase over 3SD of controls, % at 10 µM | hit rate 43% among 1,200 | shares compounds with KCNQ2 enhance | parental CHO-K1 cells, FluxOR thallium flux fluorescence; zero = vehicle mean+3SD, 100% = vehicle-minus-blank window | AID 2282;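 active means signal rise of at least 3 SD above the untreated control mean, in both duplicate wells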;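 further: counter screen of KCNQ2 potentiator hits so any rise reflects channel-independent effects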
KCNQ1 pot spec = human KCNQ1 counter-target activity of KCNQ2 potentiators | shares compounds with KCNQ2 enhance | CHO KCNQ1 stable, FluxOR thallium flux fluorescence; beyond 3SD, as % of vehicle-control signal | activation over 3SD threshold, % at 10 µM | hit rate 28% among 1,200;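 active means fluorescence ratio rise of at least 3 SD of vehicle wells above their mean, in both replicate wells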;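 further: 0% = vehicle mean plus 3 SD and 100% = vehicle minus unstimulated blank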
KCNQ2 pot conf = rat KCNQ2 channel potentiator confirmation. shares compounds with KCNQ2 enhance. CHO-KCNQ2 cells, FluxOR thallium flux fluorescence. potentiation, less the hit threshold, % at 10 µM. hit rate 68% among 1,200. AID 2287;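 active means fluorescence ratio rising 3 SD or more over the vehicle control mean in both replicates, plus primary screen hit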;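 further: peak minus minimum thallium fluorescence divided by baseline after K/Tl stimulus; 0% = vehicle mean plus 3 SD and 100% = vehicle minus unstimulated blank difference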
Kir2-1 sel = tests whether KCNQ2 potentiators also affect mouse Kir2.1. shares compounds with KCNQ2 enhance. hit rate 2% among 1,200. activity over 3SD threshold, % at 10 µM. HEK293 Kir2.1, FluxOR thallium flux fluorescence;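 active means fluorescence ratio rise of at least 3 SD above the vehicle-control mean, seen in both replicates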;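 further: 0% = vehicle mean plus 3 SD and 100% = vehicle minus no-stimulus blank window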
KCNQ2 W236L MoA = potentiates the retigabine-insensitive rat KCNQ2 W236L mutant channel; CHO KCNQ2-W236L, automated patch clamp current; shares compounds with KCNQ2 enhance; current increase over 3SD of negative controls (%), stronger effect = higher value, % at 25 µM; hit rate 10% among 940; AID 2558;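 active means current increase at least 3 SD of the untreated controls above them in both duplicate recordings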
Target sequence (O88943 whole entry W236L, looked up): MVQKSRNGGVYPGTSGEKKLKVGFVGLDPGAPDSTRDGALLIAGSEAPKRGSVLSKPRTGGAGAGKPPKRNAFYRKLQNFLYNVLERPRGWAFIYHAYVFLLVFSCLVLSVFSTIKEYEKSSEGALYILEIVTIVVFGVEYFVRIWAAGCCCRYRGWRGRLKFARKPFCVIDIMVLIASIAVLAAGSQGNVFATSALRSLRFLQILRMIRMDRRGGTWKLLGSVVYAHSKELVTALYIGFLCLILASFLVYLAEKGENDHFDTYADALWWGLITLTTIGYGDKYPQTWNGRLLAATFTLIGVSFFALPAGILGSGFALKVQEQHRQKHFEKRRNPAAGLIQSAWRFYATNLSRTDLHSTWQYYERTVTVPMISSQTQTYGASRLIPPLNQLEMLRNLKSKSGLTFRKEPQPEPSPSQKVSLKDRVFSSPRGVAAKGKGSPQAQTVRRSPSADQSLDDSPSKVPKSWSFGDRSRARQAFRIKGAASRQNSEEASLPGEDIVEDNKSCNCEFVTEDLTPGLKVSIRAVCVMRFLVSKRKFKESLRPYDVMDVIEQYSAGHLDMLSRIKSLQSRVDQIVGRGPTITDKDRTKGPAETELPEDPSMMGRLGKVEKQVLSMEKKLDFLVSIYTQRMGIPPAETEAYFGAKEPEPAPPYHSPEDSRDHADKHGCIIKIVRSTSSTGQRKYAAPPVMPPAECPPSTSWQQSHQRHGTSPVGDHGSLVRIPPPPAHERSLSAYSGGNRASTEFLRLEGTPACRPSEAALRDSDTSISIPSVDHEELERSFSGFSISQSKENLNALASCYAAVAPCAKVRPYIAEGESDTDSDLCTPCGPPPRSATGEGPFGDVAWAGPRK
Active calls of the source: *; i = inactive; . = no result shown.

SMILES	KCNQ2 inh	KCNQ2 enhance	Kir21 confirm	HEK293 ctr	others
CCC1(C)N=C(N)Nc2nc3cc(C)c(C)cc3n21 (stereo not given)	i	1.6	.	.
CC1(C)Oc2ccc3ccc(=O)oc3c2/C(=C/NNC(N)=S)C1=O	i	.	.	.
O=C(N/N=C/c1ccccn1)c1cc(Br)ccc1O	i	7.3*	i	228%*	CHO-K1 ctr=-14;KCNQ1 pot spec=0;KCNQ2 pot conf=44*;Kir2-1 sel=-24;KCNQ2 W236L MoA=i
CC(=O)C1=C(C)NC(=O)NC1c1ccc(Cl)cc1 (stereo not given)	i	0.68	.	.
CC(=O)c1ccccc1OCCCCN1CCCCC1	i	.	.	.
CCOC(=O)c1c(C)[nH]c(N=Nc2ccc(OC)cc2)c1C	i	.	.	.
COc1ccc(/C(C)=N/NC(=O)CNC(=O)/C=C\c2ccccc2)c(OC)c1	i	0.86	.	.
CCCCCN(C(=O)CCC(=O)OCC(=O)c1cccc(OC)c1)c1c(N)n(CCCC)c(=O)[nH]c1=O	i	.	.	.
Cn1c(-c2cccc(Br)c2)cnc1NCc1ccccc1O	i	5.6*	75%*	i	CHO-K1 ctr=2.7*;KCNQ1 pot spec=8.7*;KCNQ2 pot conf=-13;Kir2-1 sel=-59
COc1cc(/C=C/c2ccc3cccc(O)c3n2)cc(OC)c1OC	i	5.3*	i	i	CHO-K1 ctr=8.5*;KCNQ1 pot spec=0.7*;KCNQ2 pot conf=-11;Kir2-1 sel=-25
CN(C)c1nc(NCc2ccccc2)nc(N/N=C/c2ccccc2F)n1	i	.	.	.
S=c1[nH]nc(COc2ccccc2)n1/N=C/c1ccc(Cl)c(Cl)c1	i	.	.	.
CCc1ccc(NC(=S)Nc2ccc(S(=O)(=O)Nc3ncccn3)cc2)cc1	i	.	.	.
O=C(Nc1ccccc1)C1=C(c2ccccc2)S(=O)(=O)CCS1(=O)=O	i	8.1*	i	i	CHO-K1 ctr=-16;KCNQ1 pot spec=-22;KCNQ2 pot conf=3.7*;Kir2-1 sel=-39;KCNQ2 W236L MoA=3.5%*
COc1ccccc1CCNC(C)CCc1ccc(O)cc1 (stereo not given)	i	.	.	.
CCOc1ccc(C(=O)NC(=S)N(Cc2ccccc2)Cc2ccccc2)cc1	i	20*	i	176%*	CHO-K1 ctr=-13;KCNQ1 pot spec=-10;KCNQ2 pot conf=0.5*;Kir2-1 sel=-35;KCNQ2 W236L MoA=i
COc1ccc(CN(C)CC(O)COC(c2ccccc2)c2ccccc2)c(OC)c1OC (stereo not given)	i	.	54%*	i
COc1ccc(CCNc2cc(C)nc3c(-c4ccccc4)cnn23)cc1OC	i	.	.	.
O=c1ccc(-c2ccc(S(=O)(=O)N3CCN(c4cccc(Cl)c4)CC3)o2)n[nH]1	i	0.21	.	.
O=C(CSc1nc2ccccc2nc1N1CCOCC1)N1CCN(c2ccccc2)CC1	i	0.21	.	.
COc1ccc(CCNC(=O)CSc2nc(-c3ccco3)cc(C(F)(F)F)n2)cc1OC	i	0.16	.	.
C=CCN(CC=C)C(=S)NC(=O)c1ccc(-c2ccccc2)cc1	i	7.3*	i	420%*	CHO-K1 ctr=-3;KCNQ1 pot spec=22*;KCNQ2 pot conf=89*;Kir2-1 sel=-4;KCNQ2 W236L MoA=i
O=C(CN1CCN(c2ccccc2O)CC1)Nc1ccc2c(c1)CCC2	i	.	.	.
O=C(O)c1ccn2c(C(=O)c3ccc(Cl)cc3)c(-c3ccccc3)cc2c1	i	8.4*	i	i	CHO-K1 ctr=-6;KCNQ1 pot spec=-11;KCNQ2 pot conf=16*;Kir2-1 sel=-25;KCNQ2 W236L MoA=i
COc1cc(CNCCCCO)ccc1OCc1ccccc1F	i	0.1	.	.
SMILES	KCNQ2 inh	KCNQ2 enhance	Kir21 confirm	HEK293 ctr	others
O=c1c2c3c(sc2nc(NCCOCCO)n1Cc1ccco1)CCCCC3	i	5.6*	i	i	CHO-K1 ctr=-7;KCNQ1 pot spec=38*;KCNQ2 pot conf=-11;Kir2-1 sel=-38;KCNQ2 W236L MoA=6.1%*
COc1ccc(N2CCN(Cc3nc(N)nc(Nc4ccc(C)c(Cl)c4)n3)CC2)cc1	i	11*	i	i	CHO-K1 ctr=60*;KCNQ1 pot spec=7.2*;KCNQ2 pot conf=21*;Kir2-1 sel=-19;KCNQ2 W236L MoA=i
NC(=O)CC(NC(=O)c1cccc(Br)c1)c1ccc(NC2CCN(Cc3ccccc3)CC2)c([N+](=O)[O-])c1 (stereo not given)	i	.	.	.
Cc1cccc(/C=N/n2c(COc3ccccc3)n[nH]c2=S)c1	i	6*	i	158%*	CHO-K1 ctr=-8;KCNQ1 pot spec=-14;KCNQ2 pot conf=0.0*;Kir2-1 sel=-38;KCNQ2 W236L MoA=i
COc1cccc(C(=O)NNC(=O)C(=O)Nc2cccc3ccccc23)c1	i	13*	i	i	CHO-K1 ctr=-10;KCNQ1 pot spec=8.8*;KCNQ2 pot conf=-12;Kir2-1 sel=-27
COc1ccc(C2(CNC(=O)c3ccccc3)CCCC2)cc1OC	i	.	.	.
NC(=NCc1ccco1)NC(=O)c1ccc(Cl)cc1	i	7*	i	i	CHO-K1 ctr=2.6*;KCNQ1 pot spec=-22;KCNQ2 pot conf=51*;Kir2-1 sel=-49;KCNQ2 W236L MoA=i
CC(=O)C1=C(C)NC(SCC(N)=O)=C(C#N)C1CC(C)C (stereo not given)	i	.	.	.
Cn1c(=O)c2c(SCC(=O)Nc3nccs3)nc(C3CC3)nc2n(C)c1=O	i	0.34	.	.
CC(C)c1ccc(/C=N/NC(=O)c2cccc(Cl)c2)cc1	i	.	.	.
Cc1ccc(N2CCN(c3ncccc3[N+](=O)[O-])CC2)c(C)c1	i	.	.	.
O=C(NCCCOc1cccc(CN2CCCCC2)c1)c1ccc(Cl)c(Cl)c1	i	.	.	.
COc1ccc(CCN2C(=O)CSC2c2ccc(F)cc2)cc1 (stereo not given)	i	0.53	.	.
Cc1nc(C(=O)NC2CCCCC2)sc1C1(C)CC(c2cccnc2)=NO1 (stereo not given)	i	.	.	.
Cc1cc(NC(=O)C2CCCCC2C(=O)O)ccc1NC(=O)c1ccccc1 (stereo not given)	i	0.6	.	.
CCN1CCCC1CNC(=O)c1cc([N+](=O)[O-])c(N(C)C)cc1OC (stereo not given)	i	1.1	.	.
CC(O)(C#CCN1CCCCC1)c1ccccc1 (stereo not given)	i	1.3	.	.
Cc1ccccc1C1NC(=O)Cc2ccccc21 (stereo not given)	i	0.31	.	.
CCCN(CC1CC1)c1nc(N)c(C#N)c(CC#N)c1C#N	i	.	.	.
O=Cc1ccc(OC2OCCOC2Oc2ccc(C=O)cc2)cc1 (stereo not given)	i	1.3	.	.
COc1ccccc1NCC(=O)NNCC(=O)Nc1ccc(F)c(Cl)c1	i	1.2	.	.
CCOC(=O)Cn1c2ccc(OC)cc2c2nc3ccccc3nc21	i	.	.	.
CS(=O)(=O)N(CC(=O)Nc1ccccc1-c1ccccc1)c1ccccc1	i	.	.	.
CCOCCCN(C(=O)c1snc(C(N)=O)c1N)C(C(=O)NC1CCCC1)c1ccc(O)cc1 (stereo not given)	i	.	.	.
COc1ccc(NC(=O)Cn2c(=O)cnc3ccccc32)cc1S(=O)(=O)N1CCCCC1	i	0.51	.	.
Cc1cc(C)c(-c2cc(NC(=O)COC(=O)c3ccc(CO)cc3)n(-c3ccccc3)n2)cc1C	i	.	.	.
O=C(/C=C/c1ccccc1)CC(O)(c1ccccc1)C(F)(F)F (stereo not given)	i	.	62%*	i
Cc1c(N2C(=O)/C(=C\c3ccccc3O)SC2=S)c(=O)n(-c2ccccc2)n1C	i	18*	i	343%*	CHO-K1 ctr=114*;KCNQ1 pot spec=-13;KCNQ2 pot conf=40*;Kir2-1 sel=-7;KCNQ2 W236L MoA=i
Cc1cc(-c2nnc(CCC(=O)NC(C)(C)C34CC5CC(CC(C5)C3)C4)o2)no1	i	.	.	.
CC(=O)N(C1CC(C)C(C#N)(C#N)C1(C#N)C#N)N(C)C (stereo not given)	i	24*	i	63%*
